According to PubChem BioAssay (EPA / NIEHS):
Active and inactive are the calls of the source. The calls were made as follows: active = hit-call score of the fitted dose curve at least 0.9, where 1 is the maximum; inactive = score below 0.9.

What was measured:
[1] = read-out: Tumor necrosis factor receptor superfamily member 6 (Homo sapiens) (UniProt P25445); test: LTEA_HepaRG_FAS: Life Technologies and Expression Analysis (LTEA) Assay for Fas cell surface death receptor (FAS) using HepaRG (AID 2283447); details: mRNA level, 48 h; actives raise or lower the signal
In short: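 Differentiated HepaRG cells in serum-free induction medium were exposed 48 h to 8 half-log concentrations up to 100 uM in 0.5% DMSO, in duplicate. FAS mRNA was measured by qRT-PCR normalised to ACTB, GAPDH and POLR2A; bidirectional fit versus DMSO.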

[2] = read-out: Fatty acid synthase (Homo sapiens) (UniProt P49327); test: LTEA_HepaRG_FASN: Life Technologies and Expression Analysis (LTEA) Assay for Fatty Acid Synthase (FASN) using HepaRG (AID 2283448); details: mRNA level, 48 h; actives raise or lower the signal
In short: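 HepaRG, 48 h exposure, 8-pt half-log series top 100 uM, 0.5% DMSO vehicle, duplicates. Readout: FASN transcript by Fluidigm qRT-PCR; housekeeping-normalized; bidirectional curve fit vs DMSO baseline.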

[3] = read-out: Cyclin D2 (CCND2), CCND2 (gene 894); test: LTEA_HepaRG_CCND2: Life Technologies and Expression Analysis (LTEA) Assay for Cyclin D2 (CCND2) using HepaRG (AID 2283449); details: mRNA level, 48 h; actives raise or lower the signal;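 also: CCND2 transcript measured by TaqMan qRT-PCR and normalised to three housekeeping genes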
In short: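 HepaRG, 48 h dosing, 8-pt half-log curve from 100 uM, 0.5% DMSO; duplicate wells. Readout: CCND2 transcript by microfluidic qRT-PCR, housekeeping-normalised; bidirectional fit vs DMSO baseline.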

[4] = read-out: Cyclin Dependent Kinase Inhibitor 1A (CDKN1A), CDKN1A (gene 1026); test: LTEA_HepaRG_CDKN1A: Life Technologies and Expression Analysis (LTEA) Assay for Cyclin Dependent Kinase Inhibitor 1A (CDKN1A) using HepaRG (AID 2283450); details: mRNA level, 48 h; actives raise or lower the signal
In short: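 Differentiated HepaRG cells in serum-free induction medium, exposed 48 h in duplicate to eight half-log concentrations up to 100 uM in 0.5% DMSO. mRNA measured by TaqMan qRT-PCR, normalized to ACTB, GAPDH, POLR2A; bidirectional fit versus DMSO.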

[5] = read-out: Cyclin D1 (CCND1), CCND1 (gene 595); test: LTEA_HepaRG_CCND1: Life Technologies and Expression Analysis (LTEA) Assay for Cyclin D1 (CCND1) using HepaRG (AID 2283451); details: mRNA level, 48 h; actives raise or lower the signal
In short: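 Differentiated HepaRG cells exposed 48 h in serum-free induction medium to eight half-log concentrations from 100 uM top, 0.5% DMSO, duplicates. CCND1 mRNA measured by Fluidigm TaqMan qRT-PCR, normalised to ACTB, GAPDH, POLR2A; bidirectional fit.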

[6] = read-out: catalase (CAT), CAT (gene 847); test: LTEA_HepaRG_CAT: Life Technologies and Expression Analysis (LTEA) Assay for catalase (CAT) using HepaRG (AID 2283452); details: mRNA level, 48 h; actives raise or lower the signal
In short: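 HepaRG cells in serum-free induction medium, 0.5% DMSO vehicle, exposed 48 h in duplicate over 8 half-log concentrations from 100 uM. CAT mRNA measured by qRT-PCR, normalized to ACTB, GAPDH, POLR2A; bidirectional fit versus DMSO.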

[7] = read-out: flavin-containing dimethylaniline monooxygenases 3 (FMO3), FMO3 (gene 2328); test: LTEA_HepaRG_FMO3: Life Technologies and Expression Analysis (LTEA) Assay for flavin-containing dimethylaniline monooxygenases 3 (FMO3) using HepaRG (AID 2283453); details: mRNA level, 48 h; actives raise or lower the signal
In short: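 Eight-point concentration-response in serum-free HepaRG cultures (top 100 uM, 0.5% DMSO, 48 h). Read-out: FMO3 mRNA level normalized to three endogenous control genes, fitted bidirectionally versus vehicle.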

[8] = read-out: CFLAR gene, CFLAR (gene 8837); test: LTEA_HepaRG_CFLAR: Life Technologies and Expression Analysis (LTEA) Assay for CFLAR gene using HepaRG (AID 2283455); details: mRNA level, 48 h; actives raise or lower the signal
In short: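 qRT-PCR read-out (Fluidigm/TaqMan) of CFLAR mRNA, normalized to three housekeeping genes, in differentiated human HepaRG cells after 48 h chemical exposure; 8-point half-log series from 100 uM in 0.5% DMSO; bidirectional curve fitting versus DMSO.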

[9] = read-out: Forkhead box O1 (FOXO1), FOXO1 (gene 2308); test: LTEA_HepaRG_FOXO1: Life Technologies and Expression Analysis (LTEA) Assay for Forkhead box O1 (FOXO1) using HepaRG (AID 2283456); details: mRNA level, 48 h; actives raise or lower the signal
In short: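 HepaRG, 48 h exposure, 8-pt half-log series from 100 uM in 0.5% DMSO, duplicates; Fluidigm qRT-PCR mRNA, housekeeping-normalised; bidirectional fit vs DMSO baseline.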

[10] = read-out: growth arrest and DNA damage 45 (GADD45A), GADD45A (gene 1647); test: LTEA_HepaRG_GADD45A: Life Technologies and Expression Analysis (LTEA) Assay for growth arrest and DNA damage 45 (GADD45A) using HepaRG (AID 2283458); details: mRNA level, 48 h; actives raise or lower the signal
In short: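 HepaRG, 48 h exposure, 8 conc. (top 100 uM, half-log steps), 0.5% DMSO vehicle, duplicates. Read-out: qRT-PCR mRNA level, housekeeping-normalized (ACTB/GAPDH/POLR2A). Curves fit bidirectionally vs DMSO baseline.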

[11] = read-out: Forkhead box O3 (FOXO3), FOXO3 (gene 2309); test: LTEA_HepaRG_FOXO3: Life Technologies and Expression Analysis (LTEA) Assay for Forkhead box O3 (FOXO3) using HepaRG (AID 2283459); details: mRNA level, 48 h; actives raise or lower the signal
In short: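 qRT-PCR readout of FOXO3 transcript, normalized to three housekeeping genes (ACTB, GAPDH, POLR2A); gain or loss fitted against 0.5% DMSO vehicle. HepaRG cells, 48 h chemical exposure, 8-point half-log series, top 100 uM.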

[12] = read-out: ABC Transporter (ABCB1), ABCB1 (gene 5243); test: LTEA_HepaRG_ABCB1: Life Technologies and Expression Analysis (LTEA) Assay for ABC Transporter (ABCB1) using HepaRG (AID 2283460); details: mRNA level, 48 h; actives raise or lower the signal
In short: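 HepaRG, 48 h exposure, 8-pt half-log series from 100 uM, 0.5% DMSO vehicle, duplicates. Readout: ABCB1 transcript by Fluidigm TaqMan qRT-PCR, housekeeping-normalized; bidirectional curve fit vs DMSO baseline.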

[13] = read-out: ABC Transporter (ABCC3), ABCC3 (gene 8714); test: LTEA_HepaRG_ABCC3: Life Technologies and Expression Analysis (LTEA) Assay for ABC Transporter (ABCC3) using HepaRG (AID 2283462); details: mRNA level, 48 h; actives raise or lower the signal
In short: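 Differentiated human HepaRG cells exposed 48 h in serum-free induction medium, 0.5% DMSO vehicle, 8-point half-log series to 100 uM in duplicate. ABCC3 mRNA by qRT-PCR, normalised to ACTB, GAPDH, POLR2A; bidirectional fit vs DMSO.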

[14] = read-out: ABC Transporter (ABCB11), ABCB11 (gene 8647); test: LTEA_HepaRG_ABCB11: Life Technologies and Expression Analysis (LTEA) Assay for ABC Transporter (ABCB11) using HepaRG (AID 2283463); details: mRNA level, 48 h; actives raise or lower the signal
In short: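 HepaRG, 48 h exposure, 8-pt half-log CRC top 100 uM, 0.5% DMSO vehicle, duplicates. Readout: TaqMan qRT-PCR of ABCB11 mRNA, housekeeping-normalized (ACTB/GAPDH/POLR2A). Bidirectional fit vs DMSO baseline.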

[15] = read-out: ABC Transporter (ABCC2), ABCC2 (gene 1244); test: LTEA_HepaRG_ABCC2: Life Technologies and Expression Analysis (LTEA) Assay for ABC Transporter (ABCC2) using HepaRG (AID 2283464); details: mRNA level, 48 h; actives raise or lower the signal
In short: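 Differentiated HepaRG cells in serum-free induction medium exposed 48 h to eight half-log concentrations up to 100 uM, 0.5% DMSO, in duplicate. ABCC2 mRNA measured by qRT-PCR (TaqMan, Fluidigm), normalized to ACTB, GAPDH and POLR2A. Fitted in both directions against DMSO.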

[16] = read-out: Broad substrate specificity ATP-binding cassette transporter ABCG2 (Homo sapiens) (UniProt Q9UNQ0); test: LTEA_HepaRG_ABCG2: Life Technologies and Expression Analysis (LTEA) Assay for ABC Transporter (ABCG2) using HepaRG (AID 2283465); details: mRNA level, 48 h; actives raise or lower the signal
In short: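 HepaRG, 48 h exposure, 8-pt half-log series from 100 uM, 0.5% DMSO vehicle, duplicates. Readout: ABCG2 transcript by qRT-PCR (Fluidigm array), housekeeping-normalized; bidirectional curve fit relative to DMSO baseline.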

[17] = CEETOX_H295R_PROG: CeeTox H295R High-throughput Steroidogenesis Assay for Progesterone (PROG) (AID 2283442); details: actives raise or lower the signal;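 also: human H295R adrenal cells primed with 10 µM forskolin before dosing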
In short: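 H295R adrenal cells prestimulated 48 h with 10 uM forskolin, then exposed 48 h to test chemical in 0.1% DMSO. Progesterone in medium quantified by HPLC-MS/MS after MTBE extraction; viability checked by MTT in same wells.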

[18] = read-out: Cytochrome P450 (CYP1A1), CYP1A1 (gene 1543); test: LTEA_HepaRG_CYP1A1: Life Technologies and Expression Analysis (LTEA) Assay for Cytochrome P450 (CYP1A1) using HepaRG (AID 2283454); details: mRNA level, 48 h; actives raise or lower the signal
In short: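 Differentiated human HepaRG cells, after 48 h plating, exposed in duplicate for 48 h in serum-free induction medium to 8 half-log concentrations up to 100 uM in 0.5% DMSO. CYP1A1 mRNA by qRT-PCR, normalized to ACTB/GAPDH/POLR2A; bidirectional fit versus DMSO.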

[19] = CEETOX_H295R_TESTO: CeeTox H295R High-throughput Steroidogenesis Assay for Testosterone (TESTO) (AID 2283457); details: actives raise or lower the signal
In short: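 H295R adrenal cells, passage ≤10, exposed to chemicals for 48 h. Testosterone in medium measured by MTBE extraction and HPLC-MS/MS against a 7-point standard curve. Bidirectional fit versus DMSO; MTT viability checked in the same wells.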

Measured: AC50

Chain of Fatty acid synthase (Homo sapiens) (P49327 whole entry, looked up): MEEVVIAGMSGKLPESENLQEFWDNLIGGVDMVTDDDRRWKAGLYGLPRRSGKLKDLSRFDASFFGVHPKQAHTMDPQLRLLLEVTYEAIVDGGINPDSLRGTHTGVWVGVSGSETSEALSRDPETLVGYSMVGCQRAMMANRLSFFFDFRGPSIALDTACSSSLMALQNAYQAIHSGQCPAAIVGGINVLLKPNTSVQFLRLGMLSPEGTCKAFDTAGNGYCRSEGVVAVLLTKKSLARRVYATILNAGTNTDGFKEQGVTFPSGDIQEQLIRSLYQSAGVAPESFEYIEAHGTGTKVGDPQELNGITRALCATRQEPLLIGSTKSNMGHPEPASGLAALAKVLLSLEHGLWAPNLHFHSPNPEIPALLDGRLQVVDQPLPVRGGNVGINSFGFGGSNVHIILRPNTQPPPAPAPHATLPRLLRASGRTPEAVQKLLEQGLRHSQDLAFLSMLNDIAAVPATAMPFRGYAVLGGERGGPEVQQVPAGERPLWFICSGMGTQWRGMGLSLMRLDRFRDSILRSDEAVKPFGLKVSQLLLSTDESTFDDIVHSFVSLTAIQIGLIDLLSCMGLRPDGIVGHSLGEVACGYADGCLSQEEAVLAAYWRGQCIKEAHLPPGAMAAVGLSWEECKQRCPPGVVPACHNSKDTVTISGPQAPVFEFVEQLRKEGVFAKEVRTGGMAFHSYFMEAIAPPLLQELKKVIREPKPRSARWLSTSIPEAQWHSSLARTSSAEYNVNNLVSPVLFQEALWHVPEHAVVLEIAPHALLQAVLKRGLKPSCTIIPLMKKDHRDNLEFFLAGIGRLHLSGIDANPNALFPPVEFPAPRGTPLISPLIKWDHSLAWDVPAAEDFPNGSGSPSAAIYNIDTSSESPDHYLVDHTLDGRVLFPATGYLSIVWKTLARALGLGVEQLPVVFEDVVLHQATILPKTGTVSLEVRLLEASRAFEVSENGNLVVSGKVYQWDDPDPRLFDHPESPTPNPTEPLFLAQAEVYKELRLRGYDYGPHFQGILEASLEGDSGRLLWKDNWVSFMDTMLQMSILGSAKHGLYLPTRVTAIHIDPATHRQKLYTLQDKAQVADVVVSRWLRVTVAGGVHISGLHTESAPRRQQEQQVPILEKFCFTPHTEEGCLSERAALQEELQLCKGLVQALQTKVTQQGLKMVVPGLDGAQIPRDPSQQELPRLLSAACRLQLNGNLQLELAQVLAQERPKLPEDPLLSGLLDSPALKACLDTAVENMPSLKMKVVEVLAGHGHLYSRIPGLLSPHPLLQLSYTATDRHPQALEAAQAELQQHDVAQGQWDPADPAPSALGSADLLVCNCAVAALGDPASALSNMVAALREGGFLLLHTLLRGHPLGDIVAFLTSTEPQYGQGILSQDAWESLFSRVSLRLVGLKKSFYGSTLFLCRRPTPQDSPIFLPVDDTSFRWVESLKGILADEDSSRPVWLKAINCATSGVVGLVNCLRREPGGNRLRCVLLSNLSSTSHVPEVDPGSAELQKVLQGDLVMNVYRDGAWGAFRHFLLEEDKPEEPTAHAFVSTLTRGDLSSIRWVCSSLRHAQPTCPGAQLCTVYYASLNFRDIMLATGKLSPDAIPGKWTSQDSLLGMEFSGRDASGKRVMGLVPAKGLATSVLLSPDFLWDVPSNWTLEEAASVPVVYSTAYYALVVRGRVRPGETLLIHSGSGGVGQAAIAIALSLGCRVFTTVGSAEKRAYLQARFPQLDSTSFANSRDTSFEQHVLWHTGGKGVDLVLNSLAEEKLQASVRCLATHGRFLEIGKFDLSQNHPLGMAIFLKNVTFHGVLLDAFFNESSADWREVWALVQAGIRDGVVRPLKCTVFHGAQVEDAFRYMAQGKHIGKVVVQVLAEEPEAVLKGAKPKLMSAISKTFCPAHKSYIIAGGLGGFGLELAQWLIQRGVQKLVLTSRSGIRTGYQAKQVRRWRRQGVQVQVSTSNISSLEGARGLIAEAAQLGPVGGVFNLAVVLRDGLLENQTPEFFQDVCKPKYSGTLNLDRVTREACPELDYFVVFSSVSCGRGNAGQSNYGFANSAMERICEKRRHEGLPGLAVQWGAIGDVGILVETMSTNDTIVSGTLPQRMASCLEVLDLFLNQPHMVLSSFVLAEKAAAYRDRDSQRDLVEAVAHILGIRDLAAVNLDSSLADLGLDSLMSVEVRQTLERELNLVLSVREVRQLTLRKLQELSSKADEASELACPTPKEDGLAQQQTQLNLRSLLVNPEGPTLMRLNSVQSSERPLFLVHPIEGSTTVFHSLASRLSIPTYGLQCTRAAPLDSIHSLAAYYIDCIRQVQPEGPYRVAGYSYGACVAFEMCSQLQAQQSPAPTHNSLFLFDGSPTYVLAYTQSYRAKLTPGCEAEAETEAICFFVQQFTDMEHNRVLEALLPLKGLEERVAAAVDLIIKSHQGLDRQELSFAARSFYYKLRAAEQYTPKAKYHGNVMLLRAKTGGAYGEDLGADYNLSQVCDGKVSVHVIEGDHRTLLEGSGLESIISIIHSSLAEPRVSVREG
Chain of Broad substrate specificity ATP-binding cassette transporter ABCG2 (Homo sapiens) (Q9UNQ0 whole entry, looked up): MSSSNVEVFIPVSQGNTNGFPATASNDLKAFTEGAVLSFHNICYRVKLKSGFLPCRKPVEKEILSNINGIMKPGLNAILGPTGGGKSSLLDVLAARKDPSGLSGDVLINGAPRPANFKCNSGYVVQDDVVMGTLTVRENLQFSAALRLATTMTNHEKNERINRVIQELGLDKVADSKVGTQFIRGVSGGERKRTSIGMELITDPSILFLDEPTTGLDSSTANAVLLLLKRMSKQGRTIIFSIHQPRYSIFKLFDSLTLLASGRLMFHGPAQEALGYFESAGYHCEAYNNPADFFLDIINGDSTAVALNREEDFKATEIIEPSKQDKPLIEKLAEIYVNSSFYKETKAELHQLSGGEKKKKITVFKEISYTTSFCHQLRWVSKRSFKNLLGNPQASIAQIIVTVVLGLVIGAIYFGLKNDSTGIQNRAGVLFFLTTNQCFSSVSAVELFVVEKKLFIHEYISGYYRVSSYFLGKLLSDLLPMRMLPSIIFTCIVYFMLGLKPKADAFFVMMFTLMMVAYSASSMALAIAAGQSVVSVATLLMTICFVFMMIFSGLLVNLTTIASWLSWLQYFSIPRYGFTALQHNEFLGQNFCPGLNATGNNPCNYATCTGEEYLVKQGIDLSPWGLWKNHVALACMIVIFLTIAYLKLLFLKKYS

O=C1O[C@H]([C@@H](O)CO)C(O)=C1O
not listed: [17] | [18] | [19]
inactive: all other assays above

CN1C(=O)N(c2ccccc2Br)Cc2cnc(Nc3ccc4c(c3)OCC(CO)O4)nc21 (stereo not given)
active: [17] 0.661 µM | [1] 90.4 µM | [2] 78.3 µM | [6] 67.2 µM | [18] 12.1 µM | [9] 39.2 µM | [10] 0.0221 µM | [12] 89.9 µM | [13] 28.6 µM | [14] 80.3 µM | [15] 77.1 µM
inactive: [3] | [4] | [8] | [11] | [16]

CCCCOC(=O)c1ccc(O)cc1
active: [17] 3.6 µM
not listed: [3]
inactive: all other assays above
